An excerpt weighted towards active compounds, which were near 4% of everything screened.
TIM10 inh: growth inhibitors of TIM10 yeast strain; S. cerevisiae TIM10 strain growth, BacTiter-Glo luminescence, 24 h; inhibition, % at 10 µM; hit rate 1.4% among 330,000;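 active = inhibition of 40% or more at the single tested concentration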;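 note: wild-type TIM10 isogenic control strain grown at permissive 25 °C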
tim23-1 inh: inhibits growth of tim23-1 mutant yeast. S. cerevisiae tim23-1 growth, BacTiter-Glo luminescence, 24 h. inhibition, % at 20 µM. AID 463212. hit rate 1.3% among 330,000;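 active = growth inhibition of the mutant yeast at or above 50%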;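 note: temperature-sensitive mutant grown at 25 °C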
NALP3 yeast inh: NALP3 inhibition in yeast; Yeast reconstituted NLRP3/ASC/caspase-1, beta-gal luminescence, 24 h; inhibition, % at 10 µM; hit rate 0.39% among 330,000; AID 2825;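 active = inhibition of 50% or more; inactive = inhibition below 50%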
NALP1 yeast inh: blocks the NALP1 inflammasome reconstituted in yeast; S. cerevisiae NALP1/ASC/caspase-1 growth, X-gal OD620, 72 h; inhibition, % at 10 µM; hit rate 0.61% among 280,000; in the data active = inhibition mostly above about 24%, no sharp cut-off; inactive = mostly below about 32%
tim10-1 inh: growth inhibitors of tim10-1 mutant yeast; S. cerevisiae tim10-1 ts strain growth, BacTiter-Glo, 24 h; inhibition, % at 20 µM; hit rate 2.2% among 330,000; AID 463190;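 active = inhibition of at least 40%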;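 note: mutant grown at 25 °C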
tim10-1 confirm: confirmation of tim10-1 mutant yeast growth inhibitors. S. cerevisiae tim10-1 ts strain growth, BacTiter-Glo, 24 h. inhibition, % at 20 µM. shares compounds with tim10-1 inh. hit rate 56% among 7,400;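 active = inhibition of yeast growth at or above a set limit in either of two repeat tests at 20 µM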;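 note: tim10-1 mutant grown at permissive 25 °C to find synthetic lethal compounds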
tim10 confirm: confirmation of TIM10 yeast growth inhibitors. shares compounds with TIM10 inh. S. cerevisiae tim10 strain growth, BacTiter-Glo luminescence, 24 h. inhibition, % at 10 µM. hit rate 63% among 4,600;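 active = inhibition of yeast growth at or above a set limit in either of two replicates at 10 µM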; note: this counterscreen used the strain with wild-type TIM10
tim23-1 conf: tim23-1 yeast growth inhibition, confirmed | shares compounds with tim23-1 inh | S. cerevisiae tim23-1 growth, BacTiter-Glo luminescence, 24 h | inhibition, % at 20 µM | hit rate 83% among 4,400 | AID 463218;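 active = inhibition above about 39% in either of two replicate wells at 20 µM, limit read from the data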;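 note: temperature-sensitive tim23-1 mutant grown at 25 °C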
Large screens that a line does not name were inactive (follow-up assays come after a bar, where shown).

C=C1CCC[C@]2(C)C[C@H]3OC(=O)C(CN4CC(C)OC(C)C4)[C@H]3C[C@@H]12 (stereo partly drawn)	TIM10 inh 40, tim10-1 inh 42 | tim10-1 confirm 31 | tim10 confirm 37
O=C(CN(Cc1ccc(Br)cc1)S(=O)(=O)c1ccccc1)NCc1cccnc1	none
CN(C)CCCNC(=O)C1(O)c2cc(Br)ccc2NC(=O)N1c1ccc(Cl)cc1 (stereo not drawn)	none
Cc1ccc(NC(=O)c2ccc(NS(=O)(=O)c3ccc4[nH]c(=O)[nH]c4c3)cc2)nc1	none (no result: NALP1 yeast inh)
O=C(CC1C(=O)N(c2ccccc2)C(=S)N1c1ccccc1)c1ccccc1 (stereo not drawn)	TIM10 inh 49, tim23-1 inh 52, tim10-1 inh 47 | tim10-1 confirm 42 | tim10 confirm 40 | tim23-1 conf 53
Cc1ccccc1NC(=O)C1CC(=O)N(c2ccc3c4c(cccc24)CC3)C1 (stereo not drawn)	none
COc1cccc(-n2cnc3scc(-c4cccs4)c3c2=O)c1	tim23-1 inh 51.7, tim10-1 inh 43.0 | tim10-1 confirm 42.0 | tim23-1 conf 49.8
COc1ccc(S(=O)(=O)N2CCC3(CC2)OCCN3S(=O)(=O)c2c(C)cc(C)cc2C)cc1	none (no result: NALP1 yeast inh)
Cc1ccc(S(=O)(=O)/N=C(\Sc2ccccc2)c2ccccc2)cc1	tim23-1 inh 52, tim10-1 inh 51 | tim10-1 confirm 33 | tim23-1 conf 62
CC1(C)CC(=O)/C(=C(\O)c2ccccc2)C(=NCCO)C1	none
CCNC(=S)NNC(=O)c1cc(-c2ccc(OCC)cc2)nc2ccccc12	tim23-1 inh 78, tim10-1 inh 86 | tim10-1 confirm 66 | tim23-1 conf 86
COc1ccccc1-c1cc(C(F)(F)F)nc(S(=O)(=O)CCCC(=O)Nc2cc(C)on2)n1	none
CCCc1cc(-c2nc(-c3ccc(Cl)cc3)cs2)ccn1	TIM10 inh 51, tim10-1 inh 47 | tim10-1 confirm 45 | tim10 confirm 43
Cc1cccc(C)c1NS(=O)(=O)c1ccc(-c2cnc(C3CC3)o2)cc1	tim23-1 inh 71.5, tim10-1 inh 53.5 | tim10-1 confirm 31.9 | tim23-1 conf 62.7
COc1ccc(C(=O)Nc2ccccc2C(=O)N/N=C/c2ccco2)cc1	TIM10 inh 47.4, tim23-1 inh 71.9, tim10-1 inh 66.5 | tim10-1 confirm 67.5 | tim10 confirm 43.0 | tim23-1 conf 71.8
CCCc1cc2nnc(SCC(=O)N(C)C3CCCCC3)n2c(N)n1	none
CC(C)c1ccc(C2NC(=O)CCC2[N+](=O)[O-])cc1 (stereo not drawn)	none
CC(C)(C)CC(C)(C)NC(=O)CSCC(=O)Nc1ccc2ccccc2c1	tim23-1 inh 67, tim10-1 inh 64 | tim10-1 confirm 35 | tim23-1 conf 52
CC1CCCC(C)N1CC(O)COCc1ccccc1 (stereo not drawn)	none
O=[N+]([O-])/C=C/c1cn(Cc2ccc(Cl)cc2)c2ccccc12	TIM10 inh 64, tim23-1 inh 73, tim10-1 inh 65 | tim10-1 confirm 58 | tim10 confirm 30 | tim23-1 conf 75
O=C(COC(=O)c1ccc2c(c1[N+](=O)[O-])C(=O)c1ccccc1C2=O)NC1CC1	TIM10 inh 60, tim23-1 inh 76, tim10-1 inh 80 | tim10-1 confirm 64 | tim10 confirm 46 | tim23-1 conf 73
NNC(=O)c1[nH]c2ccc(Cl)cc2c1-c1ccccc1	tim23-1 inh 61, tim10-1 inh 51 | tim10-1 confirm 52 | tim23-1 conf 42
CC(=O)c1ccc(OCCCC(=O)NCc2nnc3ccccn23)cc1	none (no result: NALP1 yeast inh)
CCc1ccc(OCC(=O)O/N=C(\N)Cc2ccc([N+](=O)[O-])cc2)cc1	TIM10 inh 59.7, tim10-1 inh 57.1 | tim10-1 confirm 72.8 | tim10 confirm 41.2
CC(=O)C1=C(C)NC(SCC(=O)c2ccc(Cl)cc2Cl)=C(C#N)C1c1ccco1 (stereo not drawn)	tim23-1 inh 53, tim10-1 inh 55 | tim10-1 confirm 43 | tim23-1 conf 50
O=c1c2c(-c3cccs3)csc2ncn1-c1ccc(Br)cc1	tim23-1 inh 59.3, tim10-1 inh 41.9 | tim10-1 confirm 35.4 | tim23-1 conf 47.5
Oc1c(Br)cc(Br)cc1C=NCc1ccc(F)cc1	tim23-1 inh 79, tim10-1 inh 51 | tim10-1 confirm inactive | tim23-1 conf 85

Source: PubChem
